From PubChem BioAssay
gsp agonist – qHTS for Agonist of gsp, the Etiologic Mutation Responsible for Fibrous Dysplasia/McCune-Albright Syndrome: qHTS | gsp mutant cells, cAMP HTRF, 30 min | hit rate 0.13% among 340,000 | Potency, µM (series often up to 76.9 µM), for the others: at the top dose activation (cAMP increase), most hits filed as activators | AID 624287, 2012; active = well fitted activation curve with a large enough effect; inconclusive = small, poorly fitted or top-dose-only effect, or another doubt; inactive = no such curve, though single readings can be large or run the other way; cell line not stated here;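 note: phosphodiesterase inhibitor Ro 20-1724 added with compounds to block cAMP breakdown; potency is the fitted concentration of half-maximal effect; nearly all actives have a fitted effect of over 60% in size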
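Cells in DMEM/10% FBS with G418 were pretreated with compounds in DMSO plus […] (300 uM stock) for 30 min at 37C. cAMP was measured by HTRF (cAMP-d2 plus anti-cAMP antibody-K) after 30 min at room temperature.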
BRCA1 expr act – qHTS Assay to Identify Small Molecule Activators of BRCA1 Expression | MCF7-BRCA1-FFLuc reporter, luminescence, 48 h; response scale: scaled: vehicle 0%, 10 µM genistein 100% | Potency, µM (titrated, usually from 46.1 µM), for inactives: at the top dose activation, hits mostly activators | hit rate 1.1% among 380,000 | AID 624202, 2012; note: potency is the fitted concentration of half-maximal effect; nearly all actives have a fitted effect of over 80% in size
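Activators of BRCA1 expression were detected as increased firefly luciferase luminescence in engineered MCF7 cells after 48 h compound incubation. Signals were scaled to genistein 10 microM as full activation.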
IL-2 act – qHTS of IL-2 Activators; hit rate 0.065% among 360,000; activation, % (series mostly up to about 46 µM); IL-2 activation reporter assay, cell-based qHTS; stimulated with anti-CD3/CD4/CD28 beads; in transgenic mouse T cells; in the data active = activation above about 50%; inconclusive = mostly about 30% to 49%; note: 0% is about no effect
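Unstimulated transgenic mouse T cells; 60-min compound exposure; bead-based TCR/CD4/CD28 stimulation; 18 h culture, 37 degrees C; dual fluorescence (EGFP, DsRed) plate cytometry.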
gsp antagonist – qHTS for Antagonists of gsp, the Etiologic Mutation Responsible for Fibrous Dysplasia/McCune-Albright Syndrome: qHTS. gsp-mutant cells, cAMP HTRF, 30 min. Potency, µM (doses to about 76.9 µM), inactives show at the highest dose activity change, negative = inhibition, usual class: inhibitors. hit rate 0.4% among 340,000. AID 624288, 2012; calls by dose curve; cell line not stated here;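 note: intracellular cAMP measured with PDE inhibitor Ro 20-1724 present during compound exposure; potency is the fitted concentration of half-maximal effect; % is set by controls: 0 for no effect and ±100 for the full control effect; nearly all actives have a fitted effect of over 65% in size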
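Measurement of cellular cAMP by homogeneous time-resolved fluorescence following a 30 min compound exposure at 37C. The PDE inhibitor […] was present throughout; the assay buffer was DPBS with 0.05% BSA and 0.005% Tween 20.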
IDH1 R132H inh – qHTS for Inhibitors of mutant isocitrate dehydrogenase 1 (IDH1): qHTS; Isocitrate dehydrogenase [NADP] cytoplasmic (Homo sapiens), O75874; hit rate 0.093% among 390,000; IDH1-R132H enzyme, NADPH consumption, diaphorase/resazurin fluorescence; Potency, µM (top dose mostly 76.6 µM), inactives show at the highest dose activity change, negative = inhibition, hits mostly inhibitors; note: potency is the fitted concentration of half-maximal effect; % is set by controls: 0 for no effect and ±100 for the full control effect; nearly all actives have a fitted effect of over 65% in size
Target sequence (O75874 whole entry R132H, stated change not applied): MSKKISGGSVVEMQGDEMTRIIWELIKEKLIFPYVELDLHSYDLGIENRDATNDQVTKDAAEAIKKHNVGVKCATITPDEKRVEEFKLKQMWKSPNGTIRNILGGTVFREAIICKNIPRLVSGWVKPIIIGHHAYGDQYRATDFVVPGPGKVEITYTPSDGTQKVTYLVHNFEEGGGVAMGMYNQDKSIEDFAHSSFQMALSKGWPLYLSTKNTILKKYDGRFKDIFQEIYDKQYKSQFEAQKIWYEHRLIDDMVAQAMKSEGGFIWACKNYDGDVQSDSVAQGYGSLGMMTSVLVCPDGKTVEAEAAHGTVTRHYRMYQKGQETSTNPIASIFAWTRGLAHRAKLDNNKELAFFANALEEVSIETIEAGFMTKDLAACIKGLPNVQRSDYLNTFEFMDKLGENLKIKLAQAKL
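IDH1-R132H (0.5 ug/mL dispensed) in pH 7.5 Tris buffer was preincubated 30 min with compound, then given a substrate mix of 0.016 mM NADPH and 2 mM alpha-KG for 80 min at room temperature; remaining NADPH was read by diaphorase/resazurin fluorescence.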
Active calls of the source: *; ? = inconclusive; · = no result shown; [ ] = dose if it differs, or a comment. Shown are actives, neighbours in structure and some others; about 1.5% of the full set was active somewhere. Unless noted, calls come from the whole dose curve; as a rule, active = well fitted curve in the direction sought with a large enough effect; inconclusive = small, poorly fitted or top-dose-only effect, or another doubt; inactive = no such curve, though single readings can be large; an effect the other way counts as inactive or inconclusive.

SMILES | gsp agonist | BRCA1 expr act | IL-2 act | gsp antagonist | IDH1 R132H inh
COc1ccccc1CNC(=O)CCc1c(C)nn(-c2ccc(N3CCCC3)nn2)c1C | · | · | · | · | 1%
CC(C)(C)C1CCC(=O)N(CCSc2ccccc2)CC1 (configuration not stated) | · | 3.5µM* | 0 | 4% | 3%
Clc1ccc(-c2csc(=Nc3ccccc3)n2Cc2ccc3c(c2)OCO3)cc1 | · | 68% | · | · | 8%
Cc1ccc(CSCc2nc3ccccc3[nH]2)cc1 | 3% | 64% | -1 | 1% | -12%
CCOC(=O)Nc1nc2ccccc2s1 | 1% | 5.6µM* | -3 | 13% | 8%
CC1(C)COCN1S(=O)(=O)c1ccc(C(=O)Nc2nnc(-c3ccc(Cl)s3)o2)cc1 | -1% | -88% | 0 | 32µM* | 4%
CC(C(=O)c1ccc(Br)cc1)[n+]1cccc2ccccc21 (configuration not stated) | -30% | -6% | -1 | 3% | 20%
O=C(c1cc(Br)ccc1O)N(Cc1ccco1)Cc1cccs1 | · | -9% | · | · | ·
Fc1ccccc1CSCc1nc2ccccc2[nH]1 | 10% | 5.6µM* | 1 | -1% | 5%
CC(NCC(=O)Nc1cc(S(=O)(=O)N2CCOCC2)ccc1N1CCOCC1)c1ccco1 (configuration not stated) | 1% | 1% | 1 | -1% | -9%
N#Cc1c(C(F)(F)F)cc(-c2ccccc2)[nH]c1=O | ? | -13% | 0 | ? | 0%
CC(C)Cn1c(N)c(C(=O)COC(=O)Cc2cccc(C(F)(F)F)c2)c(=O)n(C)c1=O | -31% | -28% | -3 | ? | 13%
O=C(OCc1ccc(Cl)c(Cl)c1)c1ccc[nH]1 | -45%[15.4 µM] | 13µM* | -1 | ? | 0%
Cc1ccc(C)c(NC(=O)c2ccc3c(=O)n4c(nc3c2)CCC4)c1 | -13% | 4.5µM* | -1 | -2% | -4%
O=C(O)c1ccc(Cn2nnc3sc4c(c3c2=O)CCCC4)cc1 | -1%[15.4 µM] | 7.9µM* | -1 | -10% | -7%
COc1cc(/C=N/Nc2ccccn2)ccc1OCC(C)C | -20%[15.4 µM] | 38% | -2 | 11% | -9%
Cc1nnc(-c2ccc(Oc3ccc(Br)cc3)c([N+](=O)[O-])c2)o1 | -19% | -4% | 2 | 50µM* | 2%
CCc1ccc(NC(=O)Cn2cnc3sc(C)c(S(=O)(=O)N4CCC(C)CC4)c3c2=O)cc1 | · | · | · | · | 3%
Cc1cc(-c2ccc(C(=O)O)s2)cnc1N | 4% | 7.1µM* | 0 | -10% | 2%
C1NNCC12CNNC2 | · | 0% | · | · | ·
O=c1oc(Nc2cccc(Cl)c2)nc2ccccc12 | 3%[15.4 µM] | 7.1µM* | -5 | 14% | 6%
COCC(=O)n1nc(-c2ccc(Cl)cc2)nc1NCc1ccc(F)cc1 | 0% | -43% | -1 | -10% | 10%
CCN(CC)C(=O)C1CC(c2ccc(OC)cc2)=NO1 (configuration not stated) | 3% | 10µM* | 2 | -1% | 2%
O=C(Nc1ccon1)c1cc2c(s1)CCCCCC2 | -15% | 10µM* | -2 | -7% | 3%
CCOC(=O)N1CCN(c2ncnc3nc[nH]c23)CC1 | 20µM* | 21% | -3 | -1% | 6%
Cn1c(O)c(/C=N/NC(=O)c2cc3ccccc3cc2O)c2ccccc21 | -8%[15.4 µM] | -40% | 4 | 35µM* | 5%
O=C(NC1CCCCC1)c1cc2cc(Br)ccc2o1 | -11% | 89% | 5 | -1% | 2%
CCn1cnc2cc(NCc3ccc(Br)cc3)ccc21 | -9%[15.4 µM] | 4.5µM* | 0 | -7% | 11%
Cc1ccc(NC(=O)CCCC2CCCCC2)c(O)c1 | ? | 13µM* | -2 | 10% | -12%
